From PubChem
TRPV1 potentiator = potentiators of human vanilloid receptor 1 (TRPV1); Q8NER1; TRPV1-expressing cells, Fluo-8 calcium influx, capsaicin EC20 potentiation; potentiation, % at 8.33 µM; actives 0.02% (n = 320,000); AID 540277; in the data active = potentiation above about 80%; inconclusive = between about 30% and that limit
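TRPV1-expressing cells were cultured overnight at 35.5C and loaded with Fluo-8 calcium dye for 40 to 90 min at room temperature. After a 10 s baseline, compound was added and calcium influx was read kinetically for 3 min (ex 480/em 520 nm).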
TRPML1 inh = inhibitors of human TRPML1 channel; activity change, negative = inhibition, % (no concentration beside the values); actives 0.02% (n = 390,000); AID 624415; TRPML1-inducible cells, Ca2+ dye fluorescence, FDSS; hits give low values; inhibition of EC80 agonist-evoked calcium signal; in the data active = activity change below about -50%; inconclusive = between about -30% and that limit;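 note: stimulus is agonist 54-4 at its EC80 concentration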
Target sequence (Q9GZU1 whole entry, looked up): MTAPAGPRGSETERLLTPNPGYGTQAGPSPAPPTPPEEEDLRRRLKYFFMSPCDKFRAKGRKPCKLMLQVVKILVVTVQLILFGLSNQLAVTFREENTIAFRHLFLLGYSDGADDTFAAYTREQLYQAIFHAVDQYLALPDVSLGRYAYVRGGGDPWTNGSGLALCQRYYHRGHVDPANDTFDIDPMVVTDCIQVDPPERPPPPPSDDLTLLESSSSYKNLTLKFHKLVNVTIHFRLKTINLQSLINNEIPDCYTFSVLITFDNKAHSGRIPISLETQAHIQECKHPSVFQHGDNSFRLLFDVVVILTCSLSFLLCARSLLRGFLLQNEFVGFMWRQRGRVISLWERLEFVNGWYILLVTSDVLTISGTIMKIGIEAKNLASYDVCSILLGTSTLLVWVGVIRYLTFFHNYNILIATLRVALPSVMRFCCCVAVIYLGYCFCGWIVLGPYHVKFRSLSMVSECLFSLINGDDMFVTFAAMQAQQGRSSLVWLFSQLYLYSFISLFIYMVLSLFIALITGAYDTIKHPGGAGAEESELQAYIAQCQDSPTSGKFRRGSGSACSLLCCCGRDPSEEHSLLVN
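Tet-induced TRPML1-DL cells loaded with Ca8 no-wash calcium dye were read kinetically on FDSS. Compound addition was followed by EC80 agonist 54-4 (4 uM final); inhibition was read over 110 s.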
TRPML1 agonist = activates the human TRPML1 channel; TRPML1-expressing cells, Ca2+ dye fluorescence, FDSS; activation, % (no concentration beside the values); Q9GZU1; AID 624414; actives 0.12% (n = 410,000); in the data active = activation above about 50%; inconclusive = mostly about 30% to 49%
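Tetracycline-induced TRPML1-DL cells are seeded and incubated overnight before loading with a no-wash Ca2+ dye and quencher. Agonist activity is taken from the 110 s fluorescence read following compound pin-transfer on an FDSS, before EC80 54-4 challenge.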
TRPV1 ag = agonists of human vanilloid receptor 1 (TRPV1); Q8NER1; TRPV1-expressing cells, Fluo-8 calcium influx, agonist mode; activation, % at 8.33 µM; actives 0.19% (n = 320,000); in the data active = activation above about 80%; inconclusive = between about 30% and that limit
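Fluo-8 calcium influx in TRPV1-expressing cells, kinetic read (ex 480/em 520 nm). Compound added and read 3 min for agonist activity, followed by capsaicin at EC20 final and 2 min further read for enhancement.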
Numbers stand for hits; . = inactive; ? = inconclusive; / = no result shown. Hits are enriched below; roughly 0.27% of the tested compounds scored in any of these assays.

SMILES	TRPV1 potentiator	TRPML1 inh	TRPML1 agonist	TRPV1 ag
O=c1c2[nH]c3ccccc3c2ncn1CCC1=CCCCC1	.	.	.	.
CN(C)S(=O)(=O)c1ccc(N2CCCC2)c(C(=O)NCc2ccc(Cl)cc2)c1	.	.	75	.
COc1ccc(CNC(=O)Nc2ccc([N+](=O)[O-])cc2)cc1	/	.	.	/
O=C(CSc1nnc(Cc2ccccc2)n1Cc1ccco1)NC1CCCC1	.	.	.	.
COc1ccc(CNC(=O)C(C)c2ccc([N+](=O)[O-])cc2)cc1 (centres undefined)	.	.	.	80
CCOC(=O)[C@H]1[C@H]2COc3ccc(Cl)cc3[C@@H]2N2C(=O)c3ccc(C)cc3NC(=O)[C@@]12C	?	.	.	99
O=C(CN1CCN(c2ccccc2F)CC1)NCc1ccc(Cl)cc1	.	.	.	?
CCOC(=O)c1c(NC(=O)COC(=O)c2ccccn2)sc(C(=O)N(C)C)c1C	103	.	.	.
Clc1ccc(CN(Cc2ccccc2)C(c2cccs2)c2nnnn2C2CCCC2)cc1 (centres undefined)	.	.	.	.
CCN(CC)c1ccc(C=C2C(=O)OC3(CCCCC3)OC2=O)cc1	.	.	.	.
O=C(Nc1nc(-c2ccccc2)cs1)c1ccc(Br)o1	.	.	.	88
CCOC(=O)[C@H]1[C@H]2COc3ccc(Cl)cc3[C@@H]2N2C(=O)c3ccc(F)cc3NC(=O)[C@@]12C	.	.	.	83
COc1cccc(/C=C2\SC(N3CCC(C)CC3)=NC2=O)c1OC	.	.	.	93
O=C(NCc1ccccn1)[C@@H]1C[C@H]1[C@@H](NP(=O)(c1ccccc1)c1ccccc1)c1ccccc1	.	.	.	?
O=C(NCc1cccnc1)c1ccc(-c2cc(Cl)ccc2Cl)o1	.	.	.	?
COc1ccc(S(=O)(=O)n2ccc(-c3cnc(-c4ccccc4)s3)n2)cc1	/	.	.	/
COc1cccc(/C=C2\Sc3ccc(C(=O)NCc4cccnc4)cc3N(C)C2=O)c1	.	.	.	?
O=C(NCc1cccnc1)c1ccc(-c2ccc(Cl)cc2)o1	.	.	.	86
CN1C(=O)/C(=C/c2cccc(Cl)c2)Sc2ccc(C(=O)NCc3cccnc3)cc21	82	.	.	.
COc1ccc(-c2onc(C)c2-c2ccc(C(=O)OC(C)C)o2)c(O)c1	.	.	.	?
Cc1ccc2[nH]c(=O)c(-c3nc4cc(C)ccn4c3NCc3ccco3)cc2c1	.	.	.	.
Cc1cc(=O)oc2cc(NC(=O)C(CCCN=C(N)N)NC(=O)OCc3ccccc3)ccc12 (centres undefined)	.	-52	.	.
CC(=O)Nc1ccc(N/C=C(\C#N)S(=O)(=O)c2ccc(Cl)cc2)cc1	.	.	.	.
COc1cc(C(=O)NC(=S)Nc2nc(-c3ccc(F)cc3)cs2)cc(OC)c1OC	.	.	.	.
O=C(Nc1ccc(F)cc1)c1cc2ccccc2o1	.	/	/	98
SMILES	TRPV1 potentiator	TRPML1 inh	TRPML1 agonist	TRPV1 ag
CCN(CC)c1ccc(NC(=O)c2ccc3c(c2)OCO3)c(C)c1	.	.	.	82
CCN(CC)c1ccc(NC(=O)c2cc3ccccc3o2)c(C)c1	.	.	.	83
C1=C(CCNc2ncnc3c2[nH]c2ccccc23)CCCC1	.	.	.	80
S=C(Nc1ccccc1Cl)N(Cc1ccccc1)Cc1ccccn1	132	.	.	.
COc1ccccc1NC(=S)N(Cc1ccccc1)Cc1ccccn1	.	.	.	.
Cc1ccc(-c2csc(NC(=O)CN3CCOCC3)n2)cc1C	.	.	.	95
Cc1cccc(N2CCN(CC(=O)NCc3ccc(Cl)cc3)CC2)c1C	.	.	.	83
COc1ccc(OC)c(/C=C2\C=Cc3ccccc32)c1	/	/	.	/
Cn1cnnc1SCC(=O)Nc1nc(-c2ccccc2)cs1	.	.	.	89
CCN(CC)c1ccc(/C=C2/C(=O)c3ccc(C(=O)O)cc3C2=O)cc1	.	.	65	?
CCOC(=O)[C@H]1[C@H]2COc3ccc(Cl)cc3[C@@H]2N2C(=O)c3ccccc3NC(=O)[C@@]12C	.	.	.	?
O=C1OC(c2ccccc2)=C/C1=C/N1CCCCC1	.	.	.	81
CC(C)(C)n1nnnc1C(c1cccs1)N(Cc1ccc(Cl)cc1)CC1CCCO1 (centres undefined)	.	.	66	.
O=C(NCc1ccccc1)[C@@H]1C[C@H]1[C@@H](NP(=O)(c1ccccc1)c1ccccc1)c1ccccc1	.	.	.	91
Cc1ccccc1NC(=O)c1cc2ccccc2o1	.	.	.	?
